From PubChem BioAssay (NCATS)
Inconclusive results are not listed. A number with no mark means an inactive call. Activity calls are given as the source filed them. The call rests on the fitted dose curve; in most records, active means well fitted inhibition curve with a large enough effect; inconclusive means small, poorly fitted or top-dose-only effect; inactive means no such curve, though single readings can be large or run the other way. Where a SMILES comes first, the peptide text is derived from it. The star is where a group is joined. AMC = Cc1cc(=O)oc2cc(N*)ccc12; Cbz = O=C(OCc1ccccc1)*; Hexanoyl = CCCCCC(=O)*; PhAc = O=C(Cc1ccccc1)*

tested on: Zika virus NS2B-NS3 protease (unlinked complex); assay: Primary screen GU Rhodamine qHTS for Zika virus inhibitors: Unlinked NS2B-NS3 protease assay (AID 1347159); conditions: Recombinant ZIKV NS2B-NS3 protease, Rhodamine110 substrate fluorescence; series mostly up to 107 µM; activity change, negative = inhibition: at the top concentration; further: nearly all actives have a fitted effect of over 60% in size
How it was run: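 Percent inhibition came from the 15-min rise in Rhodamine110 fluorescence (1.5 microM substrate, ~15% conversion), normalized to no-inhibitor and no-enzyme wells and Hill-fitted. Unlinked protease, 25 nM, pH 8.0 Tris buffer; compounds up to 114 microM, 15-min preincubation.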
On the % scale 0 is the no-effect control and ±100 the full control effect; potency means the concentration at half of the fitted maximal effect.

Question: CCC(C)/C=C(C)/C=C/C1=CC2=CC(=O)C(C)(O)C(OC(C)=O)C2CO1 (configuration not stated) was tested. Which Potency did it give?
Answer: 14.1 µM (active)

Question: For O=C(O)CC/C=C\C[C@H]1CO[C@@H](c2ccccc2Cl)O[C@H]1c1ccccc1O, which “activity change, negative = inhibition” value is on record?
Answer: -28.4%

Question: For Cc1cc(=O)oc2cc(NC(=O)[C@H](CCC(=O)O)NC(=O)[C@H](CC(C)C)NC(=O)[C@H](CC(C)C)NC(=O)OCc3ccccc3)ccc12 (Cbz-Leu-Leu-Glu-{AMC}), which “activity change, negative = inhibition” value is on record?
Answer: -24.1%

Question: C=C1CCC2C(C)(C)CC(O)CC2(C)C1CCC(C)CC(=O)O (configuration not stated) was tested. Which Potency did it give?
Answer: 11.2 µM (active)

Question: How did the Potency turn out when C=C1CCC[C@]2(C)CC[C@@](O)(C(=C)C(=O)O)C[C@@H]12 was run?
Answer: 11.2 µM (active)

Question: CC1CCC2(C(=O)O)CCC3(C)C(=CCC4C5(C)CCC(O)C(C)(C(=O)O)C5CCC43C)C2C1(C)O (configuration not stated) was tested. Which “activity change, negative = inhibition” value did it give?
Answer: -25.7% [at 57.1 µM]

Question: Which Potency does the source give for CC1=CCC[C@@H]2[C@](CCc3ccoc3)(C(=O)O)[C@H](C)CC[C@@]12C here?
Answer: 8.91 µM (active)

Question: With CC(C)(Oc1ccc(-c2nc3cc(Cl)ccc3s2)cc1)C(=O)O as the compound, how does the Potency read?
Answer: 35.5 µM (active)

Question: With CN1CCN(c2nc(-c3ccc(C(=O)NC4(C(=O)NCC#N)CCCCC4)cc3)cs2)CC1 as the compound, how does the “activity change, negative = inhibition” value read?
Answer: -7.55%

Question: For CC(/C=C/C=C(\C)C(=O)O[C@@H]1O[C@H](CO[C@@H]2O[C@H](CO)[C@@H](O)[C@H](O)[C@H]2O)[C@@H](O)[C@H](O)[C@H]1O)=C\C=C\C=C(C)\C=C\C=C(/C)C(=O)O[C@@H]1C[C@](O)(C(=O)O)C[C@@H](O)[C@H]1OC(=O)/C=C/c1ccc(O)c(O)c1, which Potency is on record?
Answer: 1.78 µM (active)

Question: Cc1c(Cc2ccc3ccccc3n2)c2cc(F)ccc2n1CC(=O)O was tested. Which Potency did it give?
Answer: 35.5 µM (active)

Question: Which Potency does the source give for CC(=O)OC1CCC2(C)C(CCC3(C)C2CC=C2C4CC(C)(C)CCC4(C)CCC23C)C1(C)C(=O)O (configuration not stated) here?
Answer: 7.08 µM (active)

Question: For COc1cccc(C)c1C(=O)O[C@@H]1C[C@H](O[C@H]2[C@H](O)C[C@H](O[C@@H]3CCC[C@H]4[C@H]3C=C[C@@H]3CCCC/C=C/[C@H]5C=C(C(=O)O)[C@@H](C)C[C@@]56OC(=O)C(=C6O)OC(=O)[C@@]34C)O[C@@H]2C)O[C@H](C)[C@H]1O, which “activity change, negative = inhibition” value is on record?
Answer: -28.3% [at 32.5 µM]

Question: Which “activity change, negative = inhibition” value does the source give for CC(C)c1ccc2c(c1)C(O)CC1C(C)(CO)CCCC21C (configuration not stated) here?
Answer: -16.4%

Question: How did the Potency turn out when COc1ccc2c(c1)C=C1Cn3c-2c(C2CCCCC2)c2ccc(cc23)C(=O)NS(=O)(=O)N(C)CCOCCN(C)C1=O was run?
Answer: 2.51 µM (active)

Question: With C=C1CCC2C(C)(C)CC(O)CC2(C)C1CCC(C)CCOC(=O)CCC(=O)O (configuration not stated) as the compound, how does the Potency read?
Answer: 2.51 µM (active)

Question: Which Potency does the source give for COc1ccc(CC(NC(C)=O)C(=O)O)cc1 (configuration not stated) here?
Answer: 31.6 µM (active)

Question: How did the Potency turn out when O=C(/C=C/c1ccccc1)OC[C@H]1O[C@@H](OC(=O)c2cc(O)c(O)c(O)c2)[C@H](O)[C@@H](O)[C@@H]1O was run?
Answer: 3.98 µM (active)

Question: C[C@@H]1[C@H]2[C@H](O[C@@H]3O[C@H](CO)[C@@H](O)[C@H](O)[C@H]3O)OC=C(C(=O)O)[C@H]2C[C@@H]1OC(=O)/C=C/c1ccc(O)cc1 was tested. Which Potency did it give?
Answer: 31.6 µM (active)

Question: Cc1cc(-n2c(=O)[nH]c(=O)n(C)c2=O)ccc1Oc1ccc(SC(F)(F)F)cc1 was tested. Which Potency did it give?
Answer: 15.8 µM (active)

Question: CCCCCC(=O)N1CCC[C@H]1C(=O)N[C@@H](Cc1ccc(O)cc1)C(=O)OC (Hexanoyl-Pro-Tyr-OMe) was tested. Which “activity change, negative = inhibition” value did it give?
Answer: 3.92%

Question: How did the “activity change, negative = inhibition” value turn out when COc1cc(C(=O)OC[C@@]2(O)CO[C@@H](O[C@H]3[C@H](Oc4ccc(O)cc4)O[C@H](CO)[C@@H](O)[C@@H]3O)[C@@H]2O)cc(OC)c1O was run?
Answer: -6.83% [at 32.5 µM]

Question: With O=C(O)CCc1ccc(NCc2cccc3c2CCCN3CCOc2ccccc2)cc1F as the compound, how does the Potency read?
Answer: 3.16 µM (active)

Question: Which “activity change, negative = inhibition” value does the source give for COC(=O)C1=CO[C@@H](O[C@@H]2O[C@H](CO)[C@@H](O)[C@H](O)[C@H]2O)[C@H]2[C@@H]1[C@H](O)[C@H](O)[C@]2(C)O here?
Answer: 7.24% [at 57.1 µM]

Question: For CCOc1ccc(-c2nn3ncccc3c2-c2ccc(S(C)(=O)=O)cc2)cc1, which “activity change, negative = inhibition” value is on record?
Answer: 52.2%

Question: c1cc(-c2cc(C3CCNCC3)[nH]n2)ccn1 was tested. Which “activity change, negative = inhibition” value did it give?
Answer: 68.2% [at 57.1 µM]

Question: Which “activity change, negative = inhibition” value does the source give for CCOC(=O)CNC(=O)[C@@H]1CCCN1C(=O)Cc1ccccc1 (PhAc-Pro-Gly-OEt) here?
Answer: 4.03%

Question: Which Potency does the source give for C=CC1(C)C=C2CC[C@H]3[C@@](C)(C(=O)O)CCC[C@]3(C)C2CC1 (some centres not stated) here?
Answer: 7.94 µM (active)

Question: For C=C(C)[C@H]1CC[C@]2(C(=O)O)CC[C@]3(C)C(CCC4[C@@]5(C)CCC(=O)C(C)(C)C5CC[C@]43C)C12 (some centres not stated), which Potency is on record?
Answer: 7.08 µM (active)

Question: For C=CC(C)(O)CC/C=C(\C)COC1O[C@H](CO)[C@@H](O)[C@H](O)[C@H]1O (some centres not stated), which Potency is on record?
Answer: 12.6 µM (active)

Question: How did the “activity change, negative = inhibition” value turn out when COc1cc2c(c(OC)c1O)C(c1ccc(O)cc1)C1C(=O)OC3C(COC(=O)C1=C2)OC(CO)(OC1OC(COC(=O)/C=C/c2ccc(OC4OC(C)C(O)C(O)C4O)cc2)C(O)C(O)C1O)C3O (configuration not stated) was run?
Answer: 33.8% [at 32.5 µM]

Question: C/C=C(\C)C1C(C)=CC2CCC(OS(=O)(=O)O)C(C)C2C1/C=C/C=C/C(=O)O (configuration not stated) was tested. Which Potency did it give?
Answer: 8.91 µM (active)

Question: CC1=C2C3OC(=O)C(C)C3(O)CCC2(C)CCC1 (configuration not stated) was tested. Which “activity change, negative = inhibition” value did it give?
Answer: -16.6%

Question: With COC(=O)[C@]1(C)CCC[C@@]2(C)C(=O)CC[C@H]3C(=O)C=C(CC[C@@H]21)C3O (some centres not stated) as the compound, how does the “activity change, negative = inhibition” value read?
Answer: -25.9%

Question: C/C1=C\CC(C)(C)/C=C/C/C(C(=O)O)=C/CC1 was tested. Which Potency did it give?
Answer: 14.1 µM (active)

Question: With CC1(C)C[C@H]2C=C(C=O)[C@]3(C(=O)O)C[C@]3(C)[C@H]2C1 as the compound, how does the Potency read?
Answer: 22.4 µM (active)

Question: Cc1sc(C)c(C(=O)NC2(c3ccc(C(=O)O)cc3)CC2)c1Cc1ccc(C(F)(F)F)cc1 was tested. Which Potency did it give?
Answer: 17.8 µM (active)
